{"source": "PubChem BioAssay (NCI)", "note": "About 83,000 compounds went through this panel and 20% of them were active in at least one assay; those are over-represented in the sample as a whole.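 Cells were grown in 96-well plates and exposed to the test compound at a single concentration for 48 hours; results are reported as percent growth, with values below 10 considered active.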 A number with no mark means an inactive call. Active and inactive are the calls of the source.", "data": [{"system": "HOP-92 NSCLC", "assay": "NCI-60 one-dose screen, 48 h (100 = growth as untreated, 0 = no growth, -100 = all killed)", "conditions": "10 µM unless noted", "values": [{"smiles": "Cc1ccc(-c2onc3c(=O)[nH]nc(-c4ccccc4)c23)cc1", "growth": "31.8%"}, {"smiles": "O=C1CSC(=S)N1CCc1ccc(O)cc1", "growth": "66.9%"}, {"smiles": "CNC(=O)c1cc(Oc2ccc(NC(=O)Nc3ccc(Cl)c(OC(F)(F)F)c3)c(F)c2)ccn1", "growth": "28.9%"}, {"smiles": "N#C/C(=C\\c1ccc(-c2ccc(Cl)c(Cl)c2)o1)c1nc(-c2ccco2)cs1", "growth": "109%"}, {"smiles": "O=S(=O)(Nc1ccc(OC(F)F)cc1)c1ccc(-c2cnc(C3CC3)o2)cc1", "growth": "59.3%"}, {"smiles": "O=C1Nc2cc(-c3ccc(O)cc3)ccc2/C1=C/c1ccc[nH]1", "growth": "10.8%"}, {"smiles": "CON1C(=O)CC[C@]2(C)[C@H]3CC[C@@H]4C([C@@]5(C)CCC(=O)O5)CC[C@@]4(C)[C@]3(C)CC[C@H]2C1(C)C", "note": "(some centres undefined)", "growth": "95.3%"}, {"smiles": "Cn1cc(C(=O)c2nc(-c3c[nH]c4ccc(Br)cc34)no2)c2cc(F)ccc21", "growth": "85.4%"}, {"smiles": "COc1ccc(-n2nc(C)c3c(Nc4ccc(NC(=O)Nc5cccc(C(F)(F)F)c5)cc4)ncnc32)cc1", "growth": "-26.4% (active)"}, {"smiles": "CC(C)C1=C[C@@]23CC[C@@H]4[C@](C)(CCC[C@@]4(C)C(=O)N4CCCNCC4)[C@H]2C[C@@H]1[C@H]1C(=O)CCC(=O)[C@H]13", "growth": "101%"}, {"smiles": "C#CCOc1ccc2ncnc(N3CCC(NC(=O)CCl)CC3)c2c1", "growth": "56.8% [8.25 µM]"}, {"smiles": "Cc1ccc(NC(=O)/C=C/c2ccccc2)c(C(N)=O)c1", "growth": "62.9%"}, {"smiles": "COc1ccc(/C=C\\c2cc(OC)c(OC)c(OC)c2)cc1OC(=O)c1cccc(Cn2cc(CCOC(=O)[C@H](N)Cc3cn(C)c4ccccc34)nn2)c1", "growth": "61.6%"}, {"smiles": "O=C1c2ccccc2C(=O)c2c1ccc1[nH]c(-c3cccs3)nc21", "growth": "80.8%"}, {"smiles": "CN1CCN(Cc2ccc(NC(=O)c3cncc(C#Cc4cncn5ccnc45)c3)cc2C(F)(F)F)CC1", "growth": "38.8%"}, {"smiles": "CC(C)(C)c1cc(/C=N\\NC(=O)/C=C/C=C/c2ccc3c(c2)OCO3)c(O)c(C(C)(C)C)c1", "growth": "88.5%"}, {"smiles": "CCCc1cc(=O)n2c(C(=O)Nc3ccc(F)cc3)c(C(=O)Nc3ccc(F)cc3)sc2n1", "growth": "-36.3% [30 µM] (active)"}, {"smiles": "O=C(O)COc1ccc(Cl)cc1C1CCCCC1", "growth": "111%"}, {"smiles": "NC(=O)c1cc(Br)ccc1NC(=O)/C=C/c1ccccc1", "growth": "57%"}, {"smiles": "Cc1nn(-c2ccc(F)cc2)c2ncnc(Oc3ccc(NC(=O)Nc4ccc(Cl)c(C(F)(F)F)c4)cc3)c12", "growth": "104%"}, {"smiles": "CSc1nc(-c2cccc(NC(=O)CCl)c2)c(C#N)c(=O)n1C", "growth": "42.7%"}, {"smiles": "CCCCN(CCCC)CCCn1c(-c2ccccc2)ccc1-c1ccccc1", "growth": "44.7%"}, {"smiles": "Cc1c(/C=C/[N+](=O)[O-])ccc2c1[nH]c1ccccc12", "growth": "90.6%"}, {"smiles": "c1ccc(Cn2cc(-c3nc4ccccc4s3)c3cccnc32)cc1", "growth": "98.3%"}, {"smiles": "O=C(N/N=C/c1c[nH]c2ccccc12)c1cc(-c2ccccc2)on1", "growth": "92.1%"}, {"smiles": "CCCn1c(=O)[nH]c(N)c([C@H]2c3ccccc3Oc3[nH]c(=O)n(CCC)c(=O)c32)c1=O", "growth": "102%"}, {"smiles": "CC(=O)O[C@H]1[C@@H]2OC(=O)C(CSc3ccccc3)[C@@H]2C[C@H]2O[C@]2(C)CC/C=C(\\C)CCC[C@@H]1C", "note": "(some centres undefined)", "growth": "-22.4% (active)"}, {"smiles": "O=C1Nc2ccc(Br)cc2C12Oc1ccccc1C1CC(c3ccc(F)cc3)=NN12", "note": "(centres undefined)", "growth": "109%"}, {"smiles": "C=C1c2nc3ccccc3n2C=C(c2cccc(Cl)c2)N1Cc1ccc(OC)cc1", "growth": "77.9%"}, {"smiles": "C#CC(F)(F)[C@]1(O)CC[C@H]2[C@@H]3CCC4=CC(=O)CCC4=C3[C@@H](c3ccc(C(C)=O)cc3)C[C@@]21C", "growth": "-31.7% (active)"}, {"smiles": "CC(=O)O[C@H]1CC[C@]2(C)[C@H]3CC=C4[C@@H]5CC(C)(C)CC[C@]5(C(=O)NCCNCCNCCN)CC[C@@]4(C)[C@]3(C)CC[C@H]2C1(C)C", "growth": "61.9%"}, {"smiles": "COc1ccc(-c2cc(NC(=O)Nc3ccc4ncsc4c3)no2)cc1", "growth": "105%"}, {"smiles": "CCN(CC)c1ccc(-c2cc(-c3cc(OC)c(OC)c(OC)c3)nc(N3CCOCC3)c2C#N)cc1", "growth": "-1.28% (active)"}, {"smiles": "CC1=CC(=NN=c2cc(C)n([O-])c(C)c2)C=C(C)[N+]1=O", "growth": "93.2%"}, {"smiles": "Cc1ccc2oc(=O)cc(C3c4ccc([nH]4)C(c4cc(=O)oc5ccc(C)cc45)c4ccc([nH]4)C(c4cc(=O)oc5ccc(C)cc45)c4ccc([nH]4)C(c4cc(=O)oc5ccc(C)cc45)c4ccc3[nH]4)c2c1", "note": "(centres undefined)", "growth": "-24.1% (active)"}, {"smiles": "COc1cc2c(cc1-c1c(C)noc1C)ncc1nc(C3CCOCC3)n([C@@H](C)COC(F)F)c12", "growth": "31.8%"}, {"smiles": "Cc1[nH]c(-c2cc(N)ccc2Cl)c2c1C(=O)CCCC2", "growth": "24.5%"}, {"smiles": "O=S(=O)(Nc1ccc(Br)c(Cl)c1)c1ccc(-c2cnc(C3CC3)o2)cc1", "growth": "40.8%"}, {"smiles": "C=CC(=O)Nc1cccc(-c2nc(SC)nc(NCCN3CCOCC3)c2C#N)c1", "growth": "76.1%"}]}]}
